# Results as given in ChEMBL document CHEMBL2218924, “A broad activity screen in support of a chemogenomic map for kinase signalling research and drug discovery” (Biochem J, 2013).
# Columns and labels:
# [1] = biological target: T1, Aurora kinase C (Homo sapiens) (UniProt Q9UQB9); conditions: at 1 µM
# T1 sequence (whole entry): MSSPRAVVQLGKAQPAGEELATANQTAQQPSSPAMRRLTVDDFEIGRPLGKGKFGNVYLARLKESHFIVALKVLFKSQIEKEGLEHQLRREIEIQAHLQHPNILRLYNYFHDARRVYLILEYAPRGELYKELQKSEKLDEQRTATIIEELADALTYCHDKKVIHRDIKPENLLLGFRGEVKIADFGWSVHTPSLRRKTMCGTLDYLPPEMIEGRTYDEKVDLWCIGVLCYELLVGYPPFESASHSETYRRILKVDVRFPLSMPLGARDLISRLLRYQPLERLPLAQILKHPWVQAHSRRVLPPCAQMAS
# [2] = biological target: T1, Aurora kinase C (Homo sapiens); conditions: at 10 µM
# [3] = biological target: Tyrosine-protein kinase receptor UFO (Homo sapiens) (UniProt P30530); conditions: at 1 µM
# [4] = biological target: Protein-tyrosine kinase 6 (Homo sapiens) (UniProt Q13882); conditions: at 1 µM
# [5] = biological target: Protein-tyrosine kinase 6 (Homo sapiens) (UniProt Q13882); conditions: at 10 µM
# [6] = biological target: Tyrosine-protein kinase BTK (Homo sapiens) (UniProt Q06187); conditions: at 1 µM
# [7] = biological target: Tyrosine-protein kinase BTK (Homo sapiens) (UniProt Q06187); conditions: at 10 µM
# [8] = biological target: Tyrosine-protein kinase Blk (Homo sapiens) (UniProt P51451); conditions: at 1 µM
# [9] = biological target: Tyrosine-protein kinase Blk (Homo sapiens) (UniProt P51451); conditions: at 10 µM
# [10] = biological target: Tyrosine-protein kinase receptor UFO (Homo sapiens) (UniProt P30530); conditions: at 10 µM
# Sequence of Tyrosine-protein kinase receptor UFO (Homo sapiens) (P30530 whole entry): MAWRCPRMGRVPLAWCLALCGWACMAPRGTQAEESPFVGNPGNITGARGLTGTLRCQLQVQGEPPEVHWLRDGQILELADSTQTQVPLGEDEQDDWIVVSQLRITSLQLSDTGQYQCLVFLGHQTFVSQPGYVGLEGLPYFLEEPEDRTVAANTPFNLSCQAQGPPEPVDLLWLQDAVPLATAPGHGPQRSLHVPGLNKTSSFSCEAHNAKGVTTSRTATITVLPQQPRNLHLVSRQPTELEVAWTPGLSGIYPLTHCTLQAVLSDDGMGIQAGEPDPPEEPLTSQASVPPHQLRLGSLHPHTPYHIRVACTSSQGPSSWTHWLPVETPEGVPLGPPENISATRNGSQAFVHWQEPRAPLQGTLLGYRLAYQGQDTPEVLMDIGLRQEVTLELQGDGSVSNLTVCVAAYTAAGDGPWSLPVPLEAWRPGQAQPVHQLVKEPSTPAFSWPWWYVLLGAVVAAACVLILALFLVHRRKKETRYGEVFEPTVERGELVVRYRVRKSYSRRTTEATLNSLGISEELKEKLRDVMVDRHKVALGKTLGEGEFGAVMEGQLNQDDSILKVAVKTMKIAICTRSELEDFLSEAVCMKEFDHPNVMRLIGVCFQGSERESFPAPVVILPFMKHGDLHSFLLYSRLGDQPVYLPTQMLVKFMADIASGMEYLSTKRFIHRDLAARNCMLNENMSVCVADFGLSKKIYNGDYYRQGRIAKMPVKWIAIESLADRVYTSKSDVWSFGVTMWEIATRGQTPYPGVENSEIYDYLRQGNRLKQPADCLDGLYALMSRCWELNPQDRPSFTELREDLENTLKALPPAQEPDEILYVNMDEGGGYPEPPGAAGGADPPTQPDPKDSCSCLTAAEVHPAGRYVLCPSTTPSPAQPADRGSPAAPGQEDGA
# Sequence of Tyrosine-protein kinase BTK (Homo sapiens) (Q06187 whole entry): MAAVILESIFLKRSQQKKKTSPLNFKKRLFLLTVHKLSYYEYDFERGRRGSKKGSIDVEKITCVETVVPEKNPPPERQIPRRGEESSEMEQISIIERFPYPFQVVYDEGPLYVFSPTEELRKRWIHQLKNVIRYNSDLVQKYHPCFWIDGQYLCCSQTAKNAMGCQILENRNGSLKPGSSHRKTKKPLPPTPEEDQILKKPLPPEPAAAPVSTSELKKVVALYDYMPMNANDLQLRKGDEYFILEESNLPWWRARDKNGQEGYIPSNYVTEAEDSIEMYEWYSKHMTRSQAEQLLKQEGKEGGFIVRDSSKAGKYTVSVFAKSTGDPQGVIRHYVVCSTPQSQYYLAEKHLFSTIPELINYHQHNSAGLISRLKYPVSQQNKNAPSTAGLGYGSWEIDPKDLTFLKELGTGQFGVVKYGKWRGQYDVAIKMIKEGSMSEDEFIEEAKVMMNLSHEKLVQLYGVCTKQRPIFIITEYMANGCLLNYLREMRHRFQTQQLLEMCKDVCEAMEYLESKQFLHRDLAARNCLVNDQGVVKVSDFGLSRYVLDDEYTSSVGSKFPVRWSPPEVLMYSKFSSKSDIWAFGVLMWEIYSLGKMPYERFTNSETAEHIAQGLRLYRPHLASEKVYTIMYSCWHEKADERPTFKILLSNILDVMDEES
# Sequence of Protein-tyrosine kinase 6 (Homo sapiens) (Q13882 whole entry, looked up): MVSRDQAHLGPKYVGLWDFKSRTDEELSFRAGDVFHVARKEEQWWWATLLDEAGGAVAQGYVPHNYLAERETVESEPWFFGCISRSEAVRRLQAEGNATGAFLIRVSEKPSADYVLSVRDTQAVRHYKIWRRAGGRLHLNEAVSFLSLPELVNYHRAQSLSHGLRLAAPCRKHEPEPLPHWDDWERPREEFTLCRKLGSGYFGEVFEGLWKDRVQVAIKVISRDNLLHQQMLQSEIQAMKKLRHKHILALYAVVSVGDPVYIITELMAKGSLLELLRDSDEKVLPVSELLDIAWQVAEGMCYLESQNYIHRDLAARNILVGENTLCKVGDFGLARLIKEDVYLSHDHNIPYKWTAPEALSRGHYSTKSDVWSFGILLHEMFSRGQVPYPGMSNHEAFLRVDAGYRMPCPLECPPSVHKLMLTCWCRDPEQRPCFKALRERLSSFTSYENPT
# Sequence of Tyrosine-protein kinase Blk (Homo sapiens) (P51451 2-505 limits assumed): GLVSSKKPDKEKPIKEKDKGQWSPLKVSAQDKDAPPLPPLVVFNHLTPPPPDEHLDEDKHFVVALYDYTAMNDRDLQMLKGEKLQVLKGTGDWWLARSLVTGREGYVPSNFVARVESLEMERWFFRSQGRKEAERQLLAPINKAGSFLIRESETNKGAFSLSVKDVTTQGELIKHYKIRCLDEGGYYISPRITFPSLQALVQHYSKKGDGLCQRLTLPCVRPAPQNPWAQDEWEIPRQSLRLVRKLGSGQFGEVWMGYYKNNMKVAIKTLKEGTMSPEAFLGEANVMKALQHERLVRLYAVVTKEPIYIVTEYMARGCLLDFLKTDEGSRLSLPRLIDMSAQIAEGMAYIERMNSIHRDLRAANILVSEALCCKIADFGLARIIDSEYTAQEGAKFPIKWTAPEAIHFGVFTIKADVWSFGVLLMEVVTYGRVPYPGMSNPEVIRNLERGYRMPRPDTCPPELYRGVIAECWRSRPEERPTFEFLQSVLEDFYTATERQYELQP
SMILES,residual activity [1] [%],residual activity [2] [%],residual activity [3] [%],residual activity [4] [%],residual activity [5] [%],residual activity [6] [%],residual activity [7] [%],residual activity [8] [%],residual activity [9] [%],residual activity [10] [%]
CCCCc1c(-c2ccc(OC)cc2)[nH]c2nccnc12,59,54,77,37,46,35,4,73,72,
COc1ccc(-c2cnc3c(-c4ccsc4)cnn3c2)cc1,95,63,94,,,,,,,95
O=C(NC(NC(=S)Nc1ccc(F)c([N+](=O)[O-])c1)C(Cl)(Cl)Cl)C(c1ccccc1)c1ccccc1 (stereo not given),94,91,,,,87,89,,,91
CC(C)[C@H](CO)Nc1nc(Nc2cc(N)cc(Cl)c2)c2ncn(C(C)C)c2n1,91,52,80,96,83,48,5,,,20
COc1cc2ncnc(Nc3cccc(Cl)c3)c2cc1OC,100,45,102,33,3,,,43,5,51
CCCC(=O)Oc1ccc2[nH]c(C(=O)c3cc4ccccc4[nH]3)cc2c1,104,84,81,101,107,94,,70,64,80
O=C1Nc2ccc(Cl)cc2/C1=C/c1cc(Cl)c(O)c(Cl)c1,96,65,71,84,65,95,70,96,50,46
COc1cc2nccc(Oc3ccc(NC(=O)Nc4cc(C)on4)c(Cl)c3)c2cc1OC,32,7,12,2,-1,50,10,2,0,10
Nc1n[nH]c2nc3ccccc3nc12,72,30,94,,,88,88,89,88,96
Nc1ncnc2c1c(-c1ccc(Oc3ccccc3)cc1)cn2C1CCCC1,87,54,58,0,-1,1,1,0,0,21
O=C(c1ccccc1)c1ccc(N2CCOCC2)cc1O,64,78,86,,,,116,95,81,72
CC(C)(C)n1nc(Cc2cccc3ccccc23)c2c(N)ncnc21,94,71,80,5,-1,24,3,77,13,72
CCCCc1c(-c2ccc(O)cc2)[nH]c2nccnc12,50,49,92,31,29,33,10,73,50,75
O=C1NC(=O)C(c2cn(CCCO)c3ncccc23)=C1c1cnccn1,97,88,61,,,,,78,69,59
O=C(CCCc1ccc(-c2ccccc2F)cc1)Nc1ccc(O)cc1,97,92,105,104,96,106,95,,,100
CC(C)c1nn(-c2c(Cl)cccc2Cl)c2nc(Cc3ccc(OCCO)cc3)[nH]c(=O)c12,85,90,90,,,87,97,92,76,87
NC(=O)Nc1sc(-c2ccc(F)cc2)cc1C(N)=O,9,3,77,77,26,38,1,39,4,24
CC(C)(C)c1nc2c3ccc(F)cc3c3c(=O)[nH]ccc3c2[nH]1,11,7,40,,,71,59,,,59
CCN(CC)CCNC(=O)c1c(C)[nH]c(/C=C2\C(=O)Nc3ccc(Cl)cc32)c1C,38,5,9,65,11,,,1,0,1
COc1cc2nccc(Oc3ccc(NC(=S)NC(=O)c4ccccc4C)cc3)c2cc1OC,13,1,11,22,11,17,2,0,0,8
O=C1NC(=O)c2c1c1c3ccccc3[nH]c1n1cncc21,37,12,86,81,53,70,34,57,8,71
O=C(c1cc2cc(O)ccc2[nH]1)c1cc2cc(O)ccc2[nH]1,61,24,50,,,78,34,6,1,15
Cn1sc(=O)n(Cc2ccccc2)c1=O,76,77,96,96,95,91,91,,,66
CN(C)S(=O)(=O)c1ccc2c(c1)/C(=C/c1cc3c([nH]1)CCCC3)C(=O)N2,75,52,51,98,94,91,50,10,2,36
